Assay outcomes: PubChem, several laboratories
Only some compounds are listed: those with a hit (about 3.3% of all), similar ones and a draw of the others.
CendR NRP1 mod: NRP-1/CendR interaction modulation; FAM-RPARPAR peptide binding to NRP-1, fluorescence polarization; 360,000 tested, 0.85% active; inhibition, % at 25 µM; O14786;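 active = inhibition or corrected inhibition above about 18%, plus a signal ratio from 0.5 to 1.5, limit read from the data, passing the limit was not always enough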
Fh CTSL1 inh: cathepsin L1 inhibition, PFM18AAP counter-screen; 300,000 tested, 0.49% active; recombinant F. hepatica cathepsin L1, Z-Leu-Arg-MCA fluorescence; inhibition, % at 5.96 µM;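 active = inhibition above the mean of all tested compounds plus 3 SD, set per screening campaign, cut at about 17% in these data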;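 also: 0% = plate median of test compound wells and 100% = 1 µM Z-Phe-Ala-diazomethylketone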
Rpn11 block: blocks the human proteasome subunit Rpn11. human 26S proteasome, Ub4-pepOG fluorescence polarization; 20S core pre-blocked with epoxomicin. inhibition, % at 20 µM. 360,000 tested, 0.59% active. AID 588493;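 active = inhibition at 20 µM, scaled to each plate's controls, above about 33%, limit read from the data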
Target sequence (O00487 whole entry, looked up): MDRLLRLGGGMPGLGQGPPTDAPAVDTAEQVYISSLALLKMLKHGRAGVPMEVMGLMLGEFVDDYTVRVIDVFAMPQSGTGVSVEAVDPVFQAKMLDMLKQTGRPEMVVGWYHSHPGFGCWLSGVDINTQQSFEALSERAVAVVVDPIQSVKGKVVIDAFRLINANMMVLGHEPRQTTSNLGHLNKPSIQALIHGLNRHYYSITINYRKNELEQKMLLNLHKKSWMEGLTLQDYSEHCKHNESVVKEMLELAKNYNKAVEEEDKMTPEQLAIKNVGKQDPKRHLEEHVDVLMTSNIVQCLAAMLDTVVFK
HNF4A DNA FP: change in binding of human HNF4 alpha to DNA; HNF4a-FITC DNA binding, fluorescence polarization, 1 h; activity change, % at 10 µM; 360,000 tested, 0.3% active; AID 1224865; in the data active = activity change above about 30%, passing the limit was not always enough
PHOSPHO1 block: PHOSPHO1 (human) inhibition | recombinant PHOSPHO1, absorbance phosphatase assay | inhibition, % at 13.3 µM | 290,000 tested, 1.1% active | Q8TCT1; in the data active = inhibition above about 60%
TPT1 inhibitor: C. albicans TPT1 enzyme inhibition. recombinant caTPT1, FP RNA substrate dephosphorylation. inhibition, % at 5 µM. 300,000 tested, 0.81% active;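 active = inhibition above the mean of all tested compounds plus 3 SD, set per screening campaign, cut at about 24% in these data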;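 also: plate controls were DMSO alone for no effect and ferristatin control at 100 nM for full effect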
The depositor's hits bear a star; · = not tested or not shown.

SMILES	CendR NRP1 mod	Fh CTSL1 inh	Rpn11 block	HNF4A DNA FP	PHOSPHO1 block	TPT1 inhibitor
COC(=O)c1ccccc1OCC(=O)N1CCN(c2ccc(OC)cc2)CC1	4	-2	-10	-2	30	-1
C=CCn1cccc(C(=O)Nc2ccc(OC)c(Cl)c2)c1=O	2	1	-3	2	50	2
Cc1ccc(C(=O)OCC(=O)c2ccc(Cl)s2)s1	34*	-6	3	2	-14	3
CS(=O)(=O)c1ccc(C(=O)NCC2(N3CCCCC3)CCCCC2)cc1	4	29*	1	1	-7	-3
COc1ccc(S(=O)(=O)n2nc(-c3cc(OC)c(OC)c(OC)c3)cc2N)cc1OC	-7	-2	-4	1	-2	-4
Cc1ccc(CNC(=O)c2cccc3c2C(=O)c2ccc(N4CCCCC4)cc2S3(=O)=O)cc1	-141	·	·	38*	·	·
CCOC(=O)CSc1nc2ccc(N3CCOCC3)cc2c(=O)n1Cc1ccccc1	-9	1	-6	3	60*	-4
Cc1ccc(NC(=O)c2ccc([N+](=O)[O-])cc2)cc1S(=O)(=O)N(C)C	0	3	3	-3	32	1
CCOC(=O)C1=C(O)C(=O)N(c2ccccc2)C1c1cccc([N+](=O)[O-])c1 (centres undefined)	26*	-1	3	-1	13	-3
CC(=O)Oc1cc2c(c3ccccc13)CCC2=O	31*	·	5	0	·	·
COCc1c(C(=O)N2CCN(Cc3ccc4c(c3)OCO4)CC2)oc2ccccc12	26*	·	-3	2	·	·
Nn1c(SCC(=O)NCCC2=CCCCC2)nnc1C(F)(F)F	28*	1	-4	3	16	-3
CCN1/C(=C/C(C)=O)Sc2ccc(OC)cc21	4	3	2	3	2	0
Cn1cnc([N+](=O)[O-])c1NC(C)(C)C	29*	2	-10	0	0	-2
Nc1c(C(=O)NC2CCCC2)c2nc3ccccc3nc2n1/N=C/c1cccnc1	7	-1	1	3	·	-1
O=C(CN1CCN(S(=O)(=O)c2ccc(F)cc2)CC1)NC1CCCC1	-3	0	-2	0	61*	-1
COc1ccc(-c2cccc(C3CC=CC4C3C(=O)N(Cc3ccccc3)C4c3ccc4ccccc4c3)c2)cc1 (centres undefined)	28*	0	6	-1	-22	-3
COc1ccc(N2CCN(C(c3cccs3)C(C)NC(=O)C(=O)N3CCOCC3)CC2)cc1 (centres undefined)	-7	0	-1	0	65*	-5
CCCn1c(N)c(C(=O)CN(C)CC(=O)Nc2ccc(F)cc2)c(=O)[nH]c1=O	9	·	2	1	·	·
CCn1ccnc1CN1CCCC(CO)(Cc2cccc(OC)c2)C1 (centres undefined)	-8	-2	5	2	32	-6
CCOC(=O)[C@]12CCC=C1N(Cc1ccc(Cl)cc1Cl)C(=O)[C@H](CC(=O)NCCCN1CCCC1=O)C2	9	·	·	-5	·	·
CON1C(=O)C(=O)N(OC)C2CCCCC21 (centres undefined)	5	·	-2	-2	-16	·
O=C(O)c1ccc(NC2=C/C(=N/S(=O)(=O)c3ccccc3)c3ccccc3C2=O)cc1	37*	·	-13	0	-23	·
CN(CCOc1ccc(Cl)cc1)c1ccc(S(=O)(=O)N2CCCCC2)cn1	19*	2	3	4	17	1
CC(C)CCNC(=O)[C@H](CC(C)C)NC(=O)[C@H]1O[C@@H]1C(=O)O	·	111*	·	·	-9	-2
SMILES	CendR NRP1 mod	Fh CTSL1 inh	Rpn11 block	HNF4A DNA FP	PHOSPHO1 block	TPT1 inhibitor
Cn1c(-c2ccc(N)cc2)nc2ccccc21	10	-3	2	1	40	-5
CCOC(=O)Nc1nnc(-c2cccc(OC)c2)s1	26*	0	-1	5	12	-1
Cc1ccc(S(=O)(=O)N2CCC[C@H]2C(=O)NC2=NCCS2)cc1	24*	·	6	-2	·	·
CCOC(=O)CSc1n[nH]c(NC(=O)c2cccc(C)c2)n1	-10	-4	2	-3	60*	0
O=C(NCc1ccc(F)cc1)C1CCCN1S(=O)(=O)c1ccccc1C(F)(F)F (centres undefined)	4	·	2	-4	·	·
COC(=O)CCC(=O)N1CN2CN(C(=O)CCC(=O)OC)CC([N+](=O)[O-])(C2)C1	-1	18*	-5	2	16	-4
CN1CCn2c1nc(N1CCOCC1)nc2=O	4	1	-2	-4	-1	4
O=C(/C=C/c1cccs1)NC(=S)NNC(=O)Cc1cccs1	29*	4	15	0	-7	-3
CC1CCN(c2ccc(-c3cccc(NC(=O)c4ccco4)c3)nn2)CC1	0	5	0	0	·	0
COc1ccc2[nH]c3c(=O)n(CCCN4CCOCC4)cnc3c2c1	8	3	-4	2	-20	-1
O=C(CCl)Nc1cccc(Oc2ccccc2)c1	-12	43*	2	0	21	1
O=C1Nc2ccc(Br)cc2C1(O)c1ccccc1 (centres undefined)	4	9	1	4	29	-2
COc1cc(C(=O)N2C[C@@H]3CCC[C@H]2C3)ccc1OC1CCN(C(C)=O)CC1	0	1	-4	-5	-20	0
COC(=O)CNc1ccc2c(c1)OCO2	25*	-2	-86	-28	-4	-11
CNC(=O)c1c(O)c2cccc3c2n(c1=O)CC3	13	-4	-7	-1	·	-1
COc1ccc(/C=C2\C(=O)OCc3cc(OC)c(OC)cc32)cc1OC	25*	0	-6	-2	-5	2
COc1ccc(C2/C=C\CN(Cc3ccncc3)CC(=O)N2Cc2ccc(F)cc2)cc1 (centres undefined)	11	1	-3	5	35	-3
Cc1nc2ccccn2c1/C(O)=C1\C(=O)C(=O)N(CCCn2ccnc2)C1c1ccncc1 (centres undefined)	-8	6	-23	-1	26	-14
COCCNC(=O)CN(CCc1ccccc1)S(=O)(=O)c1ccc(Br)cc1	8	-2	2	2	8	0
Cc1ccsc1C=Nc1ccc(O)cc1	0	102*	-1	-1	10	-2
CN1CCN(CCC(=O)Nc2ccc(Br)cc2)CC1	3	0	-5	9	25	-3
CCn1c(C(c2ccccc2)c2ccccc2)n[nH]c1=S	6	3	-6	-4	100*	0
